The values that follow come from PubChem BioAssay (EPA / NIEHS).

In general, AC50 refers to the concentration giving half of the maximal activity seen.

Records with an inconclusive call do not appear. Where a structure was tested more than once in an assay, its records may differ in their call. Calls of active or inactive are those of the source. Rule for the calls, unless noted: active = hit-call score of the fitted dose curve at least 0.9, where 1 is the maximum; inactive = score below 0.9.

Assay [1] can be described thus: CCTE_Deisenroth_AIME_384WELL_CTox_Active: Cytotoxicity Assessment (CTOX) in CCTE's 384-well Estrogen Receptor Transactivation Assay with AIME metabolic competence (metabolism positive), Deisenroth Lab (AID 2284037; active = hit-call score of the fitted dose curve at least 0.9, where 1 is the maximum;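 note: chemicals first conditioned 2 h by alginate-bound induced rat liver S9 before cells; activity means signal loss indicating cell death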). In short, it runs like this:
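Chemicals pre-incubated 2 hours with alginate-immobilised phenobarbital/beta-naphthoflavone-induced male Sprague Dawley rat liver S9, then conditioned medium applied 24 hour to VM7Luc4E2 cells. Viability by fluorogenic protease substrate; 10-point series 0.002 - 200 uM.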

In assay [2] the target is Estrogen receptor (Homo sapiens) (UniProt P03372). In words: CCTE_Deisenroth_AIME_384WELL_LUC_Inactive: CCTE's 384-well Estrogen Receptor Transactivation Assay without AIME metabolic competence (ERTA luciferase; metabolism negative), Deisenroth Lab (AID 2284038; active = hit-call score of the fitted dose curve at least 0.9, where 1 is the maximum;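 note: VM7Luc4E2 breast cells given medium preincubated 2 h with S9-free microspheres; hits raise estrogen receptor luciferase signal so potencies reflect agonists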). In outline:
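VM7Luc4E2 ER transactivation, luciferase bioluminescence after 24 h, using medium pre-incubated 2 h with S9-free alginate microspheres. Concentrations 0.002–200 uM; gain of signal fitted relative to 17beta-estradiol.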

Assay [3] shares this target. In words: CCTE_Deisenroth_AIME_384WELL_LUC_Shift: CCTE's 384-well Estrogen Receptor Transactivation Assay with AIME metabolic competence data shift (ERTA luciferase; difference in metabolism positive and negative), Deisenroth Lab (AID 2284041).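 Note: shift is response with S9 minus without S9 so positive means metabolism raised ER signal.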 In short, it runs like this: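 Chemicals (0.002–200 uM, 10 points) pre-incubated 2 h with alginate-encapsulated induced male Sprague Dawley rat liver S9 or S9-free, then medium applied 24 h to VM7Luc4E2 cells; luciferase. Endpoint is per-concentration difference, S9-positive minus negative.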

Assay [4] can be described thus: CCTE_Shafer_MEA_dev_firing_rate_mean: CCTE's Neural Network Formation Assay for Mean Firing Rate, Shafer Lab (AID 2284031). In outline: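 Steps: seed rat cortical cells (1.5 x 10^5/well) with laminin on PEI-coated MEA; dose day 0; record DIV 5/7/9/12, full media and compound exchange after DIV 5 and 9 recordings; compute well-mean firing rate AUC.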
Assay [5] in a line: CCTE_Shafer_MEA_dev_per_burst_spike_percent: CCTE's Neural Network Formation Assay for Percent of Spikes in a Burst, Shafer Lab (AID 2284032).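 For AC50: fitted as a decrease in burst spike percentage below DMSO baseline.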 In short, it runs like this:
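Value is trapezoidal AUC over recordings on days 5, 7, 9 and 12 of the well-mean fraction of spikes falling in single-electrode bursts; rat cortical cultures exposed continuously from plating, treatment renewed DIV 5 and 9, fitted downward against DMSO.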

A short description of assay [6]: CCTE_Shafer_MEA_dev_active_electrodes_number: CCTE's Neural Network Formation Assay for Number of Active Electrodes, Shafer Lab (AID 2284040; active = hit-call score of the fitted dose curve at least 0.9, where 1 is the maximum;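 for AC50: potency for loss of active electrodes versus DMSO so lower counts are hits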). In outline:
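Counts electrodes per well firing at least 5 spikes/min, recorded on days 5, 7, 9 and 12 in rat cortical cultures dosed continuously from plating (treatment refreshed DIV 5, 9). Value is the area under the curve over recordings, fitted downward relative to DMSO.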

A short description of assay [7]: CCTE_Shafer_MEA_dev_burst_rate: CCTE's Neural Network Formation Assay for Burst Rate, Shafer Lab (AID 2284042). In outline:
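Exposure ran continuously over 12 days of network development in rat cortical cultures, with compound refreshed during full media changes on DIV 5 and 9. Single-electrode bursts per recording time, well-mean over active electrodes, trapezoidal AUC across days 5–12, fitted downward relative to DMSO.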

Assay [8] is described as follows: CCTE_Shafer_MEA_dev_bursting_electrodes_number: CCTE's Neural Network Formation Assay for Number of Bursting Electrodes, Shafer Lab (AID 2284043; active = hit-call score of the fitted dose curve at least 0.9, where 1 is the maximum;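 for AC50: potency is for loss of bursting electrodes relative to DMSO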). In short, it runs like this:
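Rat cortical primary neurons, 48-well MEA, 16 electrodes/well; dosing DIV 0–12, re-dosed with full media change DIV 5, 9. Recordings DIV 5/7/9/12, AxIS adaptive spike detector; bursting electrode = ≥1 burst/2 min. AUC across days; loss of signal vs DMSO.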

The nature of assay [9]: CCTE_Shafer_MEA_dev_per_burst_interspike_interval: CCTE's Neural Network Formation Assay for Burst Interspike Interval, Shafer Lab (AID 2284044).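 For AC50: potency for a decrease of within-burst interspike interval below DMSO level.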 In short, it runs like this:
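Neurons from rat cortex plated onto PEI-coated MEA wells with laminin […] at 1.5 x 10^5 cells/well, then treated from day 0. Media and compound fully replaced on DIV 5 and 9. Extracellular spontaneous firing recorded four times; interspike interval per burst summarised as AUC.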

The nature of assay [10]: CCTE_Shafer_MEA_dev_burst_duration_mean: CCTE's Neural Network Formation Assay for Mean Burst Duration, Shafer Lab (AID 2284045).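 For AC50: curve fitted for loss meaning shorter burst duration than DMSO.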 In short, it runs like this:
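Rat cortical cultures, 1.5 x 10^5 cells/well with laminin drop; continuous dosing days 0–12, media plus treatment refreshed DIV 5, 9. AxIS adaptive spike detection; mean single-electrode burst duration, AUC over four recordings, negative direction vs DMSO.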

Assay [11] in a line: CCTE_Shafer_MEA_dev_interburst_interval_mean: CCTE's Neural Network Formation Assay for Mean Interburst Interval, Shafer Lab (AID 2284046).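 Note: curve fitted for decrease in interburst interval relative to DMSO.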 In short, it runs like this: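 Primary rat cortical neurons on PEI-coated 48-well MEA plates (laminin added with cells at plating) (16 electrodes/well), exposed from plating day 0 with renewal at DIV 5 and 9. Mean inter-burst interval averaged over bursting electrodes, AUC across days 5, 7, 9, 12; DMSO baseline.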

Assay [12] can be described thus: CCTE_Shafer_MEA_dev_inter_network_spike_interval_mean: CCTE's Neural Network Formation Assay for Mean Inter-network Spike Interval, Shafer Lab (AID 2284047).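 For AC50: potency for a decrease in mean inter-network spike interval below DMSO.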 In outline: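 Mean time between consecutive network-spike peaks, recorded extracellularly (adaptive spike detection) on DIV 5, 7, 9 and 12, summarized as trapezoidal AUC. Rat cortical cultures on MEAs dosed continuously days 0–12, re-dosed at feeds; loss-of-signal fit relative to DMSO.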

A short description of assay [13]: CCTE_Shafer_MEA_dev_network_spike_number: CCTE's Neural Network Formation Assay for Number of Network Spikes, Shafer Lab (AID 2284048).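 Note: synchronized bursts across electrodes counted on days 5 7 9 12 and integrated as AUC.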 In outline:
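Rat cortical primary cultures on 48-well MEA (16 electrodes/well); continuous exposure DIV 0–12, full medium and treatment exchange DIV 5, 9. Readout: network spike count, AxIS adaptive detection, recordings DIV 5/7/9/12 collapsed to AUC; loss-of-signal fit, DMSO baseline.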

Assay [14] in a line: CCTE_Shafer_MEA_dev_network_spike_peak: CCTE's Neural Network Formation Assay for Mean Number of Electrodes in Network Spike, Shafer Lab (AID 2284049).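 For AC50: fitted for loss of signal meaning fewer electrodes in network spikes than DMSO.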 In short, it runs like this:
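Network-spike peak electrode count from recordings on days 5, 7, 9 and 12 was combined as trapezoidal area under the curve. Rat cortical cultures were treated continuously from plating, with compound renewed at each feed (DIV 5, 9); fits versus DMSO.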

The nature of assay [15]: CCTE_Shafer_MEA_dev_network_spike_duration_std: CCTE's Neural Network Formation Assay for Standard Deviation of Network Spike Duration, Shafer Lab (AID 2284052).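 Note: hits are decreases in network spike duration SD versus DMSO vehicle.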 In short, it runs like this:
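Network spike duration variability was collapsed across recordings on days 5, 7, 9 and 12 by trapezoidal area-under-curve and fitted downward against DMSO. Cultures were rat cortical neurons on PEI-coated MEA plates, dosed continuously from plating, refed with compound DIV 5/9.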

Assay [16] can be described thus: CCTE_Shafer_MEA_dev_per_network_spike_spike_number_mean: CCTE's Neural Network Formation Assay for Mean Number of Spikes in a Network Spike, Shafer Lab (AID 2284053).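 For AC50: fitted as decrease in spikes per network spike relative to DMSO.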 In outline: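 Mean spike count within each network spike, taken in a 0.05 s window at its peak, was recorded on days 5, 7, 9 and 12 and integrated as trapezoidal area under the curve. Rat cortical cultures on MEA plates received continuous compound from day 0, refreshed at medium changes on DIV 5 and 9.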

The nature of assay [17]: CCTE_Shafer_MEA_dev_per_network_spike_spike_percent: CCTE's Neural Network Formation Assay for Percent of Spikes in a Network Spike, Shafer Lab (AID 2284054). In short, it runs like this:
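Read-out: percent of spikes falling in a 0.05 s window at network-spike peak, from spontaneous MEA recordings on days 5, 7, 9 and 12; trapezoidal AUC; loss of signal versus DMSO. Rat cortical cultures, compound present throughout.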

A short description of assay [18]: UKN5_HCS_SBAD2_cell_viability: Viability Assessment in the University of Konstanz (UKN) Leist Lab Neurite Outgrowth Assay in human iPSC-derived immature Dorsal Root Ganglia Neurons (UKN5) (AID 2284056). In short, it runs like this:
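iPSC-derived immature peripheral neurons (SBAD2) seeded on Matrigel with CHIR99021, SU5402 and DAPT, dosed 1 h later for 24 h. Viability from Hoechst H-33342 and calcein-AM live staining, high-content imaging; bidirectional fit versus DMSO.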

Sequence of Estrogen receptor (Homo sapiens) (P03372 whole entry, looked up): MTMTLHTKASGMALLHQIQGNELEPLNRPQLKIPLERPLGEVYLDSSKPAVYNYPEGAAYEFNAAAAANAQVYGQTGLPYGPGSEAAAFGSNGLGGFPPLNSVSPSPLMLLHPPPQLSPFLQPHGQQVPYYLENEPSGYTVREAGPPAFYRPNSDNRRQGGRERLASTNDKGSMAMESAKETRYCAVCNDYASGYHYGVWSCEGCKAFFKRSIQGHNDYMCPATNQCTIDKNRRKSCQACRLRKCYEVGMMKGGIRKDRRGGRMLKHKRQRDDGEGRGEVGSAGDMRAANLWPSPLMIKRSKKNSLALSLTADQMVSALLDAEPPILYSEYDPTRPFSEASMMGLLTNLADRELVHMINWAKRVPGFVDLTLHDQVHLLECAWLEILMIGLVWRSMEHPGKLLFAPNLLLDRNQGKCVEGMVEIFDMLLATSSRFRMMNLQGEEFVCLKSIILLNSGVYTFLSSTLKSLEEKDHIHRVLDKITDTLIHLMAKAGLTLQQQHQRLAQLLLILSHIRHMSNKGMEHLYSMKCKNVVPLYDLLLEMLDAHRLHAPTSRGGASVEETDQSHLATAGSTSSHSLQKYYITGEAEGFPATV

In the case of `O=c1c(O)c(-c2ccc(O)c(O)c2)oc2cc(O)cc(O)c12`, the call in assay [1] was inactive. Moreover, the AC50 in assay [2] was 139 µM (active); in [3], 13.5 µM (active).

Consider `Cc1cc(=O)[nH]c(=S)[nH]1`, for which the compound was classed as inactive in assay [4], in assay [5], in [1], in assay [2], in assay [6] and in assay [3]. Also, the outcome in [7], in assay [9], in assay [10], in [11], in assay [12] and in assay [13] was inactive. Further, the outcome in [14], in [15], in [16] and in assay [17] was inactive. In assay [8], the AC50 is 10 µM (active).

As to `C=CCc1ccc(O)c(OC)c1`, the call in assay [4], in assay [5], in assay [1], in [2], in assay [6] and in [3] was inactive. Besides, the call in assay [7], in assay [8], in assay [9], in [10], in assay [11] and in assay [12] was inactive. For the same compound, the compound was called inactive in assay [13], in assay [14], in assay [15], in assay [16] and in [17].

As for `CCCc1cc(=O)[nH]c(=S)[nH]1`, the outcome in [4], in assay [5], in assay [1], in assay [2], in assay [6] and in assay [3] was inactive. Further, the result in [7], in assay [9], in assay [10], in assay [11], in assay [12] and in assay [13] was inactive. Besides, the outcome in assay [14], in assay [15], in assay [16] and in assay [17] was inactive. Moreover, the AC50 was 22.9 µM (active) in assay [5]; 22.9 µM (active) in [6]; 23.2 µM (active) in assay [8]; 11.7 µM (active) in [9]; 23 µM (active) in assay [14]; 25 µM (active) in assay [16]. For the same compound, the AC50 in assay [17] was 24.9 µM (active).

As to `OC[C@@H](O)[C@@H](O)[C@H](O)[C@H](O)CO`, the compound was classed as inactive in [4], in assay [5], in assay [6], in [7], in [8] and in assay [9]. In addition, the outcome in assay [10], in [11], in assay [12], in assay [13], in assay [14] and in assay [15] was inactive. The result in assay [16] and in assay [17] was inactive.

As to `C[Si]1(C)O[Si](C)(C)O[Si](C)(C)O[Si](C)(C)O1`, the compound was classed as inactive in [4], in [5], in [2], in assay [6], in assay [3] and in [7]. The outcome in assay [8], in [9], in assay [10], in assay [11], in [12] and in [13] was inactive. Further, the compound was classed as inactive in assay [14], in [15], in assay [16] and in assay [17].

Consider `CCOc1ccc2c(c1)C(C)=CC(C)(C)N2`, for which the compound was called inactive in assay [1] and in assay [2].

With `CC(=O)Oc1ccccc1C(=O)O`, the outcome in assay [4], in assay [5], in [2], in assay [6], in [3] and in assay [7] was inactive. Moreover, the outcome in [9], in [10], in [11], in assay [12], in assay [13] and in assay [14] was inactive. Moreover, the outcome in assay [15], in assay [16], in assay [17] and in assay [18] was inactive. In addition, the AC50 in assay [10] was 26.2 µM (active); in assay [12] it was 0.0242 µM (active); in [15], 0.0101 µM (active).

Turning to `CCCCCCCCCCCCCCCCCC(=O)O`, the outcome in assay [1], in assay [2] and in [3] was inactive.

As to `C[C@]12C=CC(=O)C=C1CC[C@@H]1[C@@H]2C(=O)C[C@@]2(C)[C@H]1CC[C@]2(O)C(=O)CO`, the outcome in assay [1], in assay [2] and in [3] was inactive.
